Laboratory results: PubChem BioAssay AID1159580 (chemical genetic matrix, 2015)
In all, about 5,500 compounds went through this assay and about 2,000 (36%) were called active. About 18% were inconclusive and are not listed. Cut-off read from the data, not from the text of the source: active = normalized growth mostly below about 0.91 (no sharp cut-off); inconclusive = no clear call, values can overlap the other calls; inactive = mostly above about 0.92. The list shows a part of the results.

Assay: chemical genetic growth profiling, strain panel (AID 1159580);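 note: tested at 20 µM; growth read once vehicle control cultures reached saturation at 30 °C; 1 = growth at the plate median or of vehicle wells; lower values mean less growth of the strain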
Conditions: S. cerevisiae deletion strains, growth OD

Measured: normalized growth

CC1(C)O[C@@H]2[C@@H](CO[C@@]3(COS(N)(=O)=O)OC(C)(C)O[C@@H]23)O1
inactive: locus YAL021C, strain ccr4, active compounds read low 1.03 | locus YAL026C, strain drs2, active compounds read low 1.03 | locus YAL030W, strain snc1, active compounds read low 1.01 | locus YBL061C, strain skt5, active compounds read low 1.01 | locus YBR009C, strain hhf1, active compounds read low 0.983 | locus YBR023C, strain chs3, active compounds read low 1.02 | locus YBR171W, strain sec66, active compounds read low 1.01 | locus YBR231C, strain swc5, active compounds read low 0.981 | locus YBR279W, strain paf1, active compounds read low 1.02 | locus YCL011C, strain gbp2, active compounds read low 1.01 | locus YCL016C, strain dcc1, active compounds read low 1.04 | locus YCL069W, strain vba3, active compounds read low 1.01 | locus YCR088W, strain abp1, active compounds read low 1.01 | locus YDL005C, strain med2, active compounds read low 1.02 | locus YDL040C, strain nat1, active compounds read low 0.997 | locus YDR001C, strain nth1, active compounds read low 1 | locus YDR069C, strain doa4, active compounds read low 0.994 | locus YDR137W, strain rgp1, active compounds read low 1.08 | locus YDR159W, strain sac3, active compounds read low 0.94 | locus YDR195W, strain ref2 0.987 | locus YDR297W, strain sur2, active compounds read low 0.992 | locus YDR334W, strain swr1, active compounds read low 1.02 | locus YDR335W, strain msn5, active compounds read low 1.02 | locus YDR392W, strain spt3, active compounds read low 1.01 | locus YEL003W, strain gim4, active compounds read low 0.99 | locus YEL037C, strain rad23, active compounds read low 1 | locus YEL061C, strain CIN8 (second series), active compounds read low 1 | locus YER015W, strain faa2, active compounds read low 1.01 | locus YER016W, strain bim1, active compounds read low 1.04 | locus YER111C, strain swi4, active compounds read low 1.02 | locus YER155C, strain BEM2 (second series), active compounds read low 1.02 | locus YFR010W, strain ubp6, active compounds read low 0.983 | locus YGL167C, strain pmr1, active compounds read low 1.01 | locus YGL173C, strain kem1, active compounds read low 0.998 | locus YGL227W, strain vid30, active compounds read low 1.01 | locus YGL240W, strain doc1, active compounds read low 0.991 | locus YGL253W, strain hxk2, active compounds read low 1 | locus YHR013C, strain ard1, active compounds read low 1.07 | locus YHR027C, strain rpn1, active compounds read low 1.01 | locus YHR030C, strain SLT2, active compounds read low 0.98 | locus YHR079C, strain IRE1, active compounds read low 0.965 | locus YHR142W, strain chs7, active compounds read low 1.02 | locus YJL092W, strain hpr5, active compounds read low 1.01 | locus YJL095W, strain BCK1 (second series), active compounds read low 1.01 | locus YJL095W, strain BCK1, active compounds read low 0.974 | locus YJL115W, strain asf1, active compounds read low 1.01 | locus YJL129C, strain trk1, active compounds read low 1.01 | locus YJL154C, strain vps35, active compounds read low 1 | locus YJL164C, strain tpk1, active compounds read low 0.988 | locus YJL166W, strain qcr8, active compounds read low 0.985 | locus YJL187C, strain SWE1, active compounds read low 0.992 | locus YJR066W, strain TOR1, active compounds read low 0.942 | locus YKL160W, strain elf1, active compounds read low 1.05 | locus YKR026C, strain gcn3, active compounds read low 1 | locus YKR091W, strain srl3, active compounds read low 0.999 | locus YLL001W, strain dnm1, active compounds read low 0.987 | locus YLL026W, active compounds read low 1 | locus YLL041C, strain sdh2, active compounds read low 0.991 | locus YLR027C, strain aat2, active compounds read low 1.01 | locus YLR113W, strain HOG1, active compounds read low 0.964 | locus YLR221C, strain rsa3, active compounds read low 0.992 | locus YLR258W, strain gsy2, active compounds read low 1.02 | locus YLR262C, strain YPT6 (second series), active compounds read low 1.01 | locus YLR320W, strain mms22, active compounds read low 0.956 | locus YLR342W, strain FKS1, active compounds read low 1.03 | locus YLR357W, strain rsc2, active compounds read low 1 | locus YLR370C, strain arc18, active compounds read low 1.01 | locus YLR384C, strain iki3, active compounds read low 1.03 | locus YML120C, strain ndi1, active compounds read low 0.999 | locus YMR058W, strain fet3, active compounds read low 1.01 | locus YMR125W, strain sto1, active compounds read low 1 | locus YMR129W, active compounds read low 1 | locus YMR205C, strain PFK2, active compounds read low 0.981 | locus YMR231W, strain pep5, active compounds read low 1 | locus YNL071W, strain lat1, active compounds read low 1.01 | locus YNL183C, strain NPR1, active compounds read low 0.902 | locus YNL209W, strain ssb2, active compounds read low 1.01 | locus YNL248C, strain rpa49, active compounds read low 1.03 | locus YNL322C, strain KRE1 (second series), active compounds read low 1.01 | locus YNR049C, strain mso1, active compounds read low 0.99 | locus YOR001W, strain rrp6, active compounds read low 0.965 | locus YOR070C, strain gyp1, active compounds read low 1.01 | locus YOR080W, strain dia2, active compounds read low 1.02 | locus YOR083W, strain WHI5, active compounds read low 0.996 | locus YOR106W, strain vam3, active compounds read low 1.04 | locus YOR231W, strain MKK1, active compounds read low 0.977 | locus YOR265W, strain rbl2, active compounds read low 1 | locus YOR270C, strain vph1, active compounds read low 1.06 | locus YOR290C, strain snf2, active compounds read low 1.06 | locus YPL051W, strain arl3, active compounds read low 1.07 | locus YPL078C, strain atp4, active compounds read low 1.04 | locus YPL106C, strain sse1, active compounds read low 1.07 | locus YPL240C, strain hsp82, active compounds read low 1.01 | locus YPL256C, strain CLN2, active compounds read low 0.95
